Bioassay records deposited in PubChem BioAssay by Broad Institute.
Hits are enriched below; roughly 6.7% of the tested compounds scored in any of these assays.
T cruzi growth-1: blocks T. cruzi growth in NIH3T3 culture; AID 624255; hit rate 5.9% among 77,000; T. cruzi beta-gal in NIH3T3, GalScreen luminescence, 90 h; inhibition, % at 8.34 µM;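 active = mean inhibition above about 93%, with at least 55% of replicates each passing it, limit read from the data, passing the limit was not always enough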
Pf Dd2 growth: blocks growth of Plasmodium falciparum Dd2 parasites. hit rate 2.3% among 94,000. P. falciparum Dd2 growth, SYBR Green, 72 h; active compounds read low. activity change, % at 10 µM. AID 1159554; in the data active = activity change below about -80%
C diff HTS: C. difficile growth inhibition. Clostridium difficile clinical isolate growth, OD600, 24 h; active compounds read low. growth activity, negative = inhibition, % at 16 µg/mL (by protocol). hit rate 0.25% among 86,000. AID 1259249;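 active = mean growth activity at or below -80% and every replicate also at or below -80%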;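 note: 0% = DMSO wells and -100% = levofloxacin 16 µg/mL wells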
T cruzi growth-2: Trypanosoma cruzi proliferation inhibition | T. cruzi beta-gal in NIH3T3, GalScreen luminescence, 90 h | inhibition, % at 8.35 µM | AID 651739 | shares compounds with T cruzi growth-1 | hit rate 72% among 5,600;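 active = mean replicate inhibition above about 95% and at least 55% of replicates individually reaching it, limit read from the data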
T cruzi growth-3: blocks T. cruzi growth in NIH3T3 host cells; hit rate 21% among 5,600; T. cruzi beta-gal in NIH3T3, GalScreen luminescence, 90 h; inhibition, % at 2.09 µM; shares compounds with T cruzi growth-1;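 active = mean inhibition above about 95%, with at least 55% of replicates also reaching it, limit read from the data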;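 note: plate controls were neutral control median for no effect and positive control median for full effect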
NIH3T3 tox: kills mouse NIH/3T3 fibroblasts. shares compounds with T cruzi growth-1. NIH/3T3 viability, CellTiter-Glo ATP luminescence, 90 h. cytotoxicity (signal decrease), % at 8.35 µM. hit rate 14% among 5,600;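 active = mean signal decrease across replicates above about 35% based on untreated-well scatter, with enough replicates individually passing, limit read from the data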;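 note: 0% = median of neutral control wells and 100% = median of positive control wells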
NIH3T3 tox 2: cytotoxicity in mouse NIH/3T3 fibroblasts; shares compounds with T cruzi growth-1; NIH/3T3 viability, CellTiter-Glo ATP luminescence, 90 h; inhibition, % at 24.9 µM; hit rate 56% among 5,600; AID 651744;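 active = mean loss of cell viability signal at or above a set limit, and enough replicates individually reaching it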;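 note: 0% = median of neutral control wells and 100% = median of positive control wells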
* = called active by the depositor; x = no result given; + = active, no number.

SMILES	T cruzi growth-1	Pf Dd2 growth	C diff HTS	T cruzi growth-2	T cruzi growth-3	NIH3T3 tox	NIH3T3 tox 2
COc1ccc(-c2ccc([C@@H]3[C@H](CO)N4CCCCN(C(=O)Cc5ccncc5)C[C@@H]34)cc2)cc1	99.0*	-15.1	-3.9	98.1*	62.3	1.1	29.4*
COc1ccc(C#Cc2ccc([C@H]3[C@@H](CO)N4CCCCN(C(=O)Cc5ccncc5)C[C@@H]34)cc2)cc1	107.7*	-44.7	2.3	105.4*	68.6	40.5*	63.7*
CC=Cc1ccc2n(c1=O)C[C@H]1[C@H](CO)[C@@H](C(=O)OC)[C@@H]2N1C(=O)CC (mixture of isomers)	29.7	x	-1.4	x	x	x	x
CCCN1[C@@H]2c3ccc(-c4ccccc4)c(=O)n3C[C@H]1[C@H](CO)[C@H]2C(=O)OC	-1.6	8.8	-1.1	x	x	x	x
COC(=O)[C@@H]1[C@@H](CO)[C@@H]2Cn3c(ccc(-c4cccc(OC)c4)c3=O)[C@H]1N2C(=O)c1ccccc1F	-7.7	6.9	-2.5	x	x	x	x
COC(=O)[C@@H]1N[C@@H]2c3ccc(C4=CCCC4)c(=O)n3C[C@@H]2[C@H]1CO	-28.5	x	-0.9	x	x	x	x
COc1ccc(C#Cc2ccc([C@H]3[C@@H](CO)N4CCCCN(C(=O)Cc5ccncc5)C[C@H]34)cc2)cc1	109.3*	-68.6	-0.3	107.9*	86.4	23.3	106.0*
COC(=O)[C@H]1[C@H](CO)[C@H]2Cn3c(ccc(/C=C/c4ccccc4)c3=O)[C@@H]1N2CC1CCCC1	79.2	-31.1	11.3	x	x	x	x
Cc1cccc(S(=O)(=O)N2[C@@H]3c4ccc(-c5ccncc5)c(=O)n4C[C@H]2[C@H](CO)[C@H]3C(=O)O)c1	56.1	7.0	-0.2	x	x	x	x
COC(=O)[C@@H]1[C@@H](CO)[C@@H]2Cn3c(ccc(C4=CCCCC4)c3=O)[C@H]1N2CCc1ccccc1	46.7	3.5	0.6	x	x	x	x
COC(=O)[C@@H]1[C@@H](CO)[C@@H]2Cn3c(ccc(-c4ccccc4)c3=O)[C@H]1N2CC1CCCC1	x	-13.9	-12.6	x	x	x	x
COc1ccc(-c2ccc([C@H]3[C@H]4CN(C(=O)Cc5ccccc5)CCCCN4[C@H]3CO)cc2)cc1	73.8	-41.2	5.8	x	x	x	x
COc1ccc(C(O)(c2cncnc2)C2CC2)cc1 (centres undefined)	x	x	-9.3	x	x	x	x
CCCNC(=O)[C@H]1[C@H](CO)[C@H]2Cn3c(cccc3=O)[C@H]2N1C	7.0	x	-3.0	x	x	x	x
COc1ccc(-c2ccc([C@@H]3[C@H]4CN(C(=O)Cc5ccccc5)CCCCN4[C@H]3CO)cc2)cc1	78.7	-7.2	4.3	x	x	x	x
O=C(Cc1ccncc1)N1CCCCN2[C@H](CO)[C@@H](c3ccc(C#CC4(O)CCCC4)cc3)[C@@H]2C1	105.4*	8.6	-0.2	0.9	-7.4	8.6	17.3
O=C(O)[C@@H]1[C@@H](CO)[C@@H]2Cn3c(ccc(C4=CCCCC4)c3=O)[C@H]1N2CCc1ccccc1	163.8*	x	x	71.9	11.8	8.5	46.4*
O=C(Cc1ccncc1)N1CCCCN2[C@H](CO)[C@H](c3ccc(C#CC4(O)CCCC4)cc3)[C@@H]2C1	93.1	12.9	3.2	x	x	x	x
O=C(O)[C@@H]1[C@@H](CO)[C@@H]2Cn3c(ccc(-c4ccncc4)c3=O)[C@H]1N2C(=O)C1CCCC1	x	18.6	-2.4	x	x	x	x
COC(=O)[C@@H]1[C@@H](CO)[C@@H]2Cn3c(ccc(-c4ccccc4)c3=O)[C@H]1N2CC1CCCCC1	11.1	-7.7	2.9	x	x	x	x
COc1ccc(-c2ccc([C@H]3[C@@H](CO)N4CCCCN(C(=O)Cc5ccncc5)C[C@H]34)cc2)cc1	88.3	-3.7	-5.2	x	x	x	x
COC(=O)[C@H]1[C@H](CO)[C@H]2Cn3c(ccc(-c4ccccc4F)c3=O)[C@@H]1N2CC1CCCC1	+	x	-9.1	54.8	-7.4	1.9	45.3*
COc1ccc(OC(=O)N(C)C[C@H]2OCc3ccccc3-c3c(n(C)c4ccccc34)C(=O)N([C@@H](C)CO)C[C@H]2C)cc1	x	-5.1	-40.4	x	x	x	x
COC(=O)[C@@H]1[C@@H](CO)[C@@H]2Cn3c(ccc(-c4ccncc4)c3=O)[C@H]1N2S(=O)(=O)c1ccccc1C	-18.7	7.6	0.8	x	x	x	x
O=C(Cc1ccccc1)N1C[C@H]2[C@@H](c3ccccc31)[C@@H](CO)N2Cc1ccccc1	42.3	2.0	-9.2	x	x	x	x
SMILES	T cruzi growth-1	Pf Dd2 growth	C diff HTS	T cruzi growth-2	T cruzi growth-3	NIH3T3 tox	NIH3T3 tox 2
COc1ccc(C#Cc2ccc([C@H]3[C@H]4CN(C(=O)Cc5ccncc5)CCCCN4[C@H]3CO)cc2)cc1	106.7*	-64.4	-0.4	98.1*	-81.6	77.4*	97.9*
COc1ccc(C#Cc2ccc([C@@H]3[C@H]4CN(C(=O)Cc5ccncc5)CCCCN4[C@H]3CO)cc2)cc1	105.5*	-59.3	48.6	91.6	73.3	27.7	100.0*
O=C(Cc1ccncc1)N1CCCCN2[C@H](C1)[C@H](c1ccc(C#Cc3ccccc3F)cc1)[C@@H]2CO	24.4	-48.7	0.1	x	x	x	x
O=C(O)[C@@H]1[C@@H](CO)[C@@H]2Cn3c(ccc(-c4ccccc4)c3=O)[C@H]1N2CC1CCCCC1	97.4*	7.5	-0.4	-16.5	7.5	-20.9	-6.4
COC(=O)[C@H]1[C@H](CO)[C@H]2Cn3c(ccc(-c4ccncc4)c3=O)[C@@H]1N2S(=O)(=O)c1ccccc1F	10.6	9.0	-2.7	x	x	x	x
COC(=O)C[C@@H]1CC[C@H]2NC[C@H](O)COC[C@@H]2O1	70.1	13.5	0.2	x	x	x	x
O=C(Cc1ccccc1)N1CC2(C1)[C@H](c1ccccc1)[C@@H](CO)N2Cc1cccc(Cl)c1	x	-47.4	-2.6	x	x	x	x
O=C(O)[C@H]1[C@H](CO)[C@H]2Cn3c(ccc(-c4cncnc4)c3=O)[C@@H]1N2C(=O)NC1CCCC1	6.6	10.4	-1.9	x	x	x	x
COC(=O)[C@H]1[C@H](CO)[C@H]2Cn3c(cccc3=O)[C@@H]1N2C(=O)C1CC1	-6.9	x	-4.0	x	x	x	x
O=C(O)[C@H]1[C@H](CO)[C@H]2Cn3c(ccc(-c4ccccc4F)c3=O)[C@@H]1N2C(=O)Nc1ccccc1	61.6	x	-3.8	x	x	x	x
CCN1[C@@H]2Cn3c(ccc(-c4cccc(OC)c4)c3=O)[C@H]1[C@@H](C(=O)OC)[C@@H]2CO	7.6	5.9	1.1	x	x	x	x
COc1ccc(C#Cc2ccc([C@@H]3[C@@H](CO)N4CCCCN(C(=O)Cc5ccncc5)C[C@@H]34)cc2)cc1	117.0*	-74.6	27.6	103.5*	76.5	20.7	102.3*
CC=Cc1ccc2n(c1=O)C[C@@H]1[C@@H](CO)[C@H](C(=O)N(C)C)[C@H]2N1C (mixture of isomers)	12.1	x	-0.9	x	x	x	x
COc1cccc(-c2ccc([C@@H]3[C@H]4CN(C(=O)Cc5ccncc5)CCCCN4[C@H]3CO)cc2)c1	114.0*	-10.3	-4.7	93.7	25.7	6.8	28.0
COc1ccc(-c2ccc([C@@H]3[C@@H](CO)N4CCCCN(C(=O)Cc5ccccc5)C[C@@H]34)cc2)cc1	75.3	2.6	3.4	x	x	x	x
